# MARV entry inh = qHTS for Inhibitors of binding or entry into cells for Marburg Virus. 18,000 compounds, 6.5% hits. AID 720532, 2013. Marburg virus pseudotype entry/binding inhibition, cell-based. Potency, µM (top dose mostly 49.2 µM), inactives show at the highest dose activity change, negative = inhibition, hits mostly inhibitors
# Lassa entry = qHTS for Inhibitors of binding or entry into cells for Lassa Virus. AID 720533, 2013. Potency, µM (series often up to 49.2 µM), for inactives: at the top dose activity change, negative = inhibition, usual class: inhibitors. 18,000 compounds, 4.1% hits. Lassa virus pseudotyped entry inhibition, cell-based qHTS
# Numbers without * were called inactive; ? = inconclusive; . = not tested or not shown; ! = not confirmed by another sample; [ ] = dose if it differs, or a comment. A selection: hits, their analogues and other compounds. The true share with any hit is near 8.6%. Calls come from the whole dose curve; tested in HEK293 cells. % is set by controls: 0 for no effect and ±100 for the full control effect; potency is the fitted concentration of half-maximal effect.
SMILES,MARV entry inh,Lassa entry
Oc1cccc(-c2nc(-c3ccccc3)[nH]c2-c2ccncc2)c1,7.9µM*,.
O=S1(=O)CC(N2CCN(CCO)CC2)CN1CCc1ccccc1 (centres undefined),24%,-11%
COc1ccc(C(=O)N(Cc2cc3cccc(C)c3nc2N(C)C)CC2CCCO2)cc1 (centres undefined),-15%,-11%
c1ccc2c(N3CCNCC3)nc(-c3ccc4c(c3)OCO4)nc2c1,10µM*,-9%
COc1cc(C/C=C/c2ccccc2)c(OC)cc1O,4%,-9%
CC(C)[C@@H](CC(=O)N[C@@H]1CCCC[C@H]1C(=O)N[C@H](CC(=O)N[C@@H](CCC(=O)O)CC(=O)O)Cc1c[nH]c2ccccc12)NC(=O)C[C@H](Cc1c[nH]c2ccccc12)NC(=O)[C@@H]1CCCC[C@H]1N,-5%,-17%
CC(=O)Oc1ccc(C2(c3ccc(OC(C)=O)cc3)Oc3ccccc3NC2=O)cc1,-21%,10µM*
O=C(OC[C@H]1O[C@@H](OC(=O)c2cc(O)c(O)c(OC(=O)c3cc(O)c(O)c(O)c3)c2)[C@H](OC(=O)c2cc(O)c(O)c(OC(=O)c3cc(O)c(O)c(O)c3)c2)[C@@H](OC(=O)c2cc(O)c(O)c(OC(=O)c3cc(O)c(O)c(O)c3)c2)[C@@H]1OC(=O)c1cc(O)c(O)c(OC(=O)c2cc(O)c(O)c(O)c2)c1)c1cc(O)c(O)c(OC(=O)c2cc(O)c(O)c(O)c2)c1,0.35µM*,10µM*
COc1ccc([C@H]2C[C@@H](n3cc(COC(=O)c4ccccc4)nn3)[C@H](O)CN2CC2CCCCC2)cc1,?,-17%
O=C1CC[C@@]2(O)[C@H]3Cc4ccc(O)c5c4[C@@]2(CCN3CC2CC2)[C@H]1O5,-28%,2%
COC(=O)C1=C(C)NC(C)=C(C(=O)OC(C)(C)CN(C)CCC(c2ccccc2)c2ccccc2)C1c1cccc([N+](=O)[O-])c1 (centres undefined),?,13µM*
N=C(N)n1cccn1,-9%,-4%
CN1CCCCC1C(=O)N1CCC(Oc2cccc(CN3CCN(c4ccccn4)CC3)c2)CC1 (centres undefined),?,-26%
COCC(C)NCc1cc2ccc(OC)cc2nc1N1CCN(c2ccc(F)cc2)CC1 (centres undefined),11µM*,?
COc1cccc(C(=O)NCc2nc(-c3cccc(NC(=O)c4ccoc4C)c3)oc2C)c1OC,?,18µM*
Fc1cccc(COc2ccc(Nc3ncnc4sc(-c5ccco5)cc34)cc2Cl)c1,?,-15%
O=C(c1cccc(Cl)c1)N1CCCC(Cn2cc(C(=O)N3CCCC3)nn2)C1 (centres undefined),?,-5%
CCCCN1CC(COCc2ccccc2)Oc2cccc(Oc3ccc(C(C)C)cc3)c2S1(=O)=O (centres undefined),-12%,-16%
[H+].[H+].[Hg+2].[O-]B([O-])[O-].[c-]1ccccc1,?,1µM*
COc1ccc(OC)c(-c2cc(Cl)c3c(c2)CC(CNC(=O)c2coc4c2C(=O)CCC4)O3)c1 (centres undefined),-9%,-10%
CC(C)(C(O)c1ccc([N+](=O)[O-])cc1)[N+](=O)[O-] (centres undefined),?,-12%
Nc1ccc([As](=O)(O)O)cc1,8%,4%
O=C(c1cccs1)N1C[C@H](n2cc(C3CC3)nn2)[C@H](O)C[C@@H]1c1ccc(Cl)cc1,-17%,12%
CCOC(=O)/C=C/CCCC=O,17%,6%
O=C(O)c1ccc(OCCCOc2ccc(C(=O)O)cc2)cc1,8%,4%
SMILES,MARV entry inh,Lassa entry
O=C(OCCN1CCCCC1)C(O)(c1ccccc1)c1ccccc1,-14%,-17%
COc1cc2ncn(-c3cc(OC(C)c4ccccc4Cl)c(C(N)=O)s3)c2cc1OC (centres undefined),3.5µM*,.
c1ccc2c(c1)[nH]c1cnccc12,12%,16%
CC(=O)C[C@H](c1ccccc1)c1c(O)c2ccccc2oc1=O,3%,-1%
CC(COc1ccccc1)NN (centres undefined),-4%,-9%
CN1CCN(c2ncnc3ccc(-c4ccccc4C#N)cc23)CC1,-23%,-14%
O=C(Nc1cccc(Cl)c1)OCC#CCCl,11µM*,-29%
C=NCc1cc2c(OC[C@@H](O)CNC(C)(C)C)cccc2[nH]1,?,0%
CC(=O)Nc1ccccc1-c1nc(CNC(=O)c2ccc(F)c(F)c2)c(C)o1,8%,4%
O=C1C[C@@H](c2ccc(O)c(O)c2)Oc2c1ccc(O[C@@H]1O[C@H](CO)[C@@H](O)[C@H](O)[C@H]1O)c2O,?,-1%
COc1ccc(C(C)=O)c(O)c1,19%,14%
Oc1ccc2c3c1O[C@H]1c4[nH]c5c(c4C[C@@]4(O)[C@@H](C2)N(CC2CC2)CC[C@]314)C[C@]1(O)[C@H]2Cc3ccc(O)c4c3[C@@]1(CCN2CC1CC1)[C@@H]5O4,3%,-10%
COc1cc(O)cc(O)c1,1%,10%
COC(=O)CC(Oc1c(C)n(C)c2ccccc2c1=O)c1ccccc1 (centres undefined),-5%[8.59 µM],-6%[8.59 µM]
Nc1nc(N)c2nc(CNc3ccc(C(=O)N[C@@H](CCC(=O)O)C(=O)O)cc3)cnc2n1,-5%,2%
CCCN(CCC)C1CCc2cccc(O)c2C1 (centres undefined),22µM*,32µM*
Cc1ccc2nc(NCCN)c3ncc(C)n3c2c1,7.9µM*,?
O=c1cc(-c2ccc(O)cc2)oc2cc(O[C@H]3OC(CO)C(O)C(O)C3O)cc(O)c12 (some centres undefined),66%,44%
Cc1cccc(CN2[C@@H](C)[C@H](c3ccccc3)Oc3cc(Br)ccc3S2(=O)=O)c1,-22%,-9%
Cc1cccc(CNc2ncnc3ccc(-c4ccccc4CN(C)C)cc23)c1,10µM*,?
O=C(Nc1ccccc1)c1ccc(Br)o1,33%,4%
NC(=O)C1(N2CCCCC2)CCN(CCCC(=O)c2ccc(F)cc2)CC1,?,13%
CCC1C(C)=NN=C(c2ccc(OC)c(OC)c2)c2cc(OC)c(OC)cc21 (centres undefined),-15%,5%
CC(C)[C@H]1c2ccc(F)cc2CC[C@@]1(CCN(C)CCCc1nc2ccccc2[nH]1)OC(=O)C1CC1,8.9µM*,?
CCCCCCCC1Cc2ccccc2C(C(C(=O)OC)C(=O)OC)N1C(=O)OC (centres undefined),-8%,?
SMILES,MARV entry inh,Lassa entry
NC(N)=NN=C(/C=C/c1ccc([N+](=O)[O-])o1)/C=C/c1ccc([N+](=O)[O-])o1,14µM*,6.3µM*
COC(=O)[C@@H]1C[C@H](OC(C)=O)C(=O)[C@H]2[C@@]1(C)CC[C@H]1C(=O)O[C@H](c3ccoc3)C[C@]21C,12%,-4%
Nc1nc2c(ncn2[C@@H]2O[C@H](CO)[C@@H](O)[C@H]2O)c(=O)[nH]1,7%,-17%
FC(F)(F)c1cc(CO[C@H]2CCCN[C@H]2c2ccccc2)cc(C(F)(F)F)c1,10µM*,25µM*
CCCNC[C@H](O)COc1ccccc1C(=O)CCc1ccccc1,8.9µM*,-12%[17.8 µM]
CCC(C)(C)c1ccc(O)cc1,13%,-2%
CCN(CC)C(=S)SSC(=S)N(CC)CC,20µM*,40µM*!
CC(C)Oc1cc(-n2nc(C(C)(C)C)oc2=O)c(Cl)cc1Cl,-28%,?
CSc1ccc2c(c1)N(CC[C@H]1CCCCN1C)c1ccccc1S2,7.9µM*,?
OCCc1ccccc1,5%,-5%
CN1C[C@H](C(=O)N[C@]2(C)O[C@@]3(O)[C@H]4CCCN4C(=O)[C@H](Cc4ccccc4)N3C2=O)C[C@H]2c3cccc4[nH]cc(c34)C[C@@H]21,31%,3%
O=C(NCCNCC(O)COc1ccc(O)cc1)N1CCOCC1 (centres undefined),-10%,-21%
